According to PubChem BioAssay (EPA / NIEHS):
Values joined by “and” are separate entries in the source; they are usually repeats but may differ in a detail not shown here. Equal values may be shown once. Active and inactive are the calls of the source. The calls were made as follows: active = hit-call score of the fitted dose curve at least 0.9, where 1 is the maximum; inactive = score below 0.9.

Columns and labels:
[1] = read-out: Macrophage colony-stimulating factor (MCSF), CSF1 (gene 1435); experiment: BSK_hDFCGF_MCSF: BioMAP Diversity Plus: hDFCGF Assay for Macrophage colony-stimulating factor (MCSF) Biomarker Activity (AID 2283060); settings: primary human foreskin fibroblasts; actives raise or lower the signal
How it was run: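 M-CSF levels, determined by ELISA, are taken at 24 h after dosing human skin fibroblasts. Responses in either direction are fitted with DMSO serving as the baseline.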

[2] = BSK_hDFCGF_SRB: Viability Assessment in the BioMAP Diversity Plus: hDFCGF Assay (AID 2283061); settings: primary human foreskin fibroblasts;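 also: cells exposed to compound for 24 h before the read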
How it was run: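 Cells were dosed with test chemical, cultured 24 h, fixed with 10% TCA, then stained with 0.1% SRB and read at 560 nm. The fibroblasts were human foreskin primary cells, and DMSO served as baseline.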

[3] = read-out: TIMP metallopeptidase inhibitor 1 (TIMP1), TIMP1 (gene 7076); experiment: BSK_hDFCGF_TIMP1: BioMAP Diversity Plus: hDFCGF Assay for TIMP metallopeptidase inhibitor 1 (TIMP1) Biomarker Activity (AID 2283062); settings: primary human foreskin fibroblasts; actives raise or lower the signal
How it was run: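 Fibroblasts from human foreskin are treated with test chemical and harvested at 24 h. TIMP-1 is quantified by ELISA, and gain or loss of signal is scored against DMSO.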

[4] = read-out: Monokine induced gamma interferon (MIG), CXCL9 (gene 4283); experiment: BSK_hDFCGF_MIG: BioMAP Diversity Plus: hDFCGF Assay for Monokine induced gamma interferon (MIG) Biomarker Activity (AID 2283063); settings: primary human foreskin fibroblasts; actives raise or lower the signal
How it was run: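 MIG signal, determined by ELISA, reflects 24 h chemical exposure of human skin primary fibroblasts. DMSO serves as negative control and baseline.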

[5] = read-out: Vascular cell adhesion molecule 1 (VCAM1), VCAM1 (gene 7412); experiment: BSK_hDFCGF_VCAM1: BioMAP Diversity Plus: hDFCGF Assay for Vascular cell adhesion molecule 1 (VCAM1) Biomarker Activity (AID 2283065); settings: primary human foreskin fibroblasts; actives raise or lower the signal;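 as to AC50: VCAM-1 protein level quantified by ELISA after 24 h chemical exposure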
How it was run: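 Cells are dosed, cultured for 24 h, then VCAM-1 is quantified by ELISA; signal increases and decreases are both fitted relative to DMSO.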

[6] = read-out: Plasminogen activator inhibitor-1 (PAI1), SERPINE1 (gene 5054); experiment: BSK_hDFCGF_PAI1: BioMAP Diversity Plus: hDFCGF Assay for Plasminogen activator inhibitor-1 (PAI1) Biomarker Activity (AID 2283066); settings: primary human foreskin fibroblasts; actives raise or lower the signal
How it was run: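 PAI-1 levels, determined by ELISA, served as the endpoint in human foreskin fibroblast cultures exposed to compound for 24 h, with DMSO as baseline.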

[7] = read-out: Intercellular Adhesion Molecule 1 (ICAM1), ICAM1 (gene 3383); experiment: BSK_KF3CT_ICAM1: BioMAP Diversity Plus: KF3CT Assay for Intercellular Adhesion Molecule 1 (ICAM1) Biomarker Activity (AID 2283067); settings: primary human keratinocytes with fibroblasts; actives raise or lower the signal
How it was run: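 Dose the keratinocyte/fibroblast co-culture, wait 24 h, measure ICAM-1 by ELISA, then fit increases or decreases against DMSO. Cytotoxicity is checked in parallel cultures by SRB total-protein staining.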

[8] = read-out: Interferon-gamma inducible Protein 10 (IP10), CXCL10 (gene 3627); experiment: BSK_KF3CT_IP10: BioMAP Diversity Plus: KF3CT Assay for Interferon-gamma inducible Protein 10 (IP10) Biomarker Activity (AID 2283068); settings: primary human keratinocytes with fibroblasts; actives raise or lower the signal
How it was run: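 In a primary skin co-culture of keratinocytes and fibroblasts, IP-10 is quantified by ELISA at 24 h after dosing. SRB staining of parallel wells monitors overt toxicity. Curves are fitted both directions against DMSO.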

[9] = BSK_KF3CT_SRB: Viability Assessment in the BioMAP Diversity Plus: KF3CT Assay (AID 2283069); settings: primary human keratinocytes with fibroblasts;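 also: total protein by sulforhodamine B staining as a cytotoxicity measure; read 24 h after compound addition; fitted for both signal gain and loss against DMSO baseline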
How it was run: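 Human keratinocyte and foreskin fibroblast co-culture exposed to chemical for 24 h. Total protein measured in parallel cultures by 0.1% sulforhodamine B staining after 10% TCA fixation, read at 560 nm; bidirectional fit relative to DMSO.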

[10] = read-out: Matrix Metallopeptidase 1 (MMP1), MMP1 (gene 4312); experiment: BSK_hDFCGF_MMP1: BioMAP Diversity Plus: hDFCGF Assay for Matrix Metallopeptidase 1 (MMP1) Biomarker Activity (AID 2283064); settings: primary human foreskin fibroblasts; actives raise or lower the signal
How it was run: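 Primary human foreskin fibroblasts exposed to chemicals for 24 h; MMP1 measured by ELISA. Cytotoxicity tracked by SRB staining in parallel cultures; bidirectional fit relative to DMSO.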

Measured: AC50

Cc1ccn2nc(S(=O)(=O)Nc3c(F)cccc3F)nc2n1
not listed: [10]
inactive: all other assays above

CCC(=NOC/C=C/Cl)C1=C(O)CC(C2CCOCC2)CC1=O (stereo unspecified)
not listed: [8] | [10]
inactive: all other assays above

CNC(=O)ON=C(SC)C(=O)N(C)C
not listed: [3]
inactive: all other assays above

COP(=O)(NC(C)=O)SC (stereo unspecified)
not listed: [3]
inactive: all other assays above

COP(=O)(OC)SCn1c(=O)oc2cc(Cl)cnc21
active: [1] 10.4 µM | [2] 13.8 µM | [4] 19.3 µM | [5] 16.3 µM | [6] 17 µM | [7] 18 µM | [8] 16.5 µM | [9] 14.9 µM

CCOP(=O)(OCC)Oc1cc(C)nc(C(C)C)n1
active: [1] 34.3 µM | [6] 7.42 µM
inactive: [2] | [4] | [5] | [7] | [9]

CON=C(C(=O)OC)c1ccccc1CON=C(C)c1cccc(C(F)(F)F)c1
active: [2] 4.21 µM | [6] 4 µM | [8] 18 µM
not listed: [3] | [10]
inactive: all other assays above

Cc1cc(C2CC2)nc(Nc2ccccc2)n1
not listed: [3] | [8] | [10]
inactive: all other assays above

CC1=NNC(=O)N(/N=C/c2cccnc2)C1
not listed: [3] | [8]
inactive: all other assays above

Nc1c(Cl)cc([N+](=O)[O-])cc1Cl
not listed: [3] | [10]
inactive: all other assays above

CCOP(=S)(OCC)Oc1ccc2c(C)c(Cl)c(=O)oc2c1
active: [1] 13.6 µM | [5] 31.3 µM
inactive: [2] | [4] | [6] | [7] | [9]

CC[C@H](C)[C@H]1O[C@]2(C=C[C@@H]1C)C[C@@H]1C[C@@H](C/C=C(\C)[C@@H](O[C@H]3C[C@H](OC)[C@@H](O[C@H]4C[C@H](OC)[C@@H](NC)[C@H](C)O4)[C@H](C)O3)[C@@H](C)/C=C/C=C3\CO[C@@H]4[C@H](O)C(C)=C[C@@H](C(=O)O1)[C@]34O)O2
active: [1] 2.85 µM | [2] 3.85 µM | [4] 5.27 µM | [5] 4.8 µM | [6] 2.08 µM | [7] 9.03 µM | [8] 8.17 µM | [9] 6.31 µM

CCOC(=O)CC(SP(=O)(OC)OC)C(=O)OCC (stereo unspecified)
active: [5] 10.8 µM
not listed: [3] | [10]
inactive: all other assays above

FC(F)C(F)(F)OCC(Cn1cncn1)c1ccc(Cl)cc1Cl (stereo unspecified)
active: [1] 23.4 µM | [6] 19.4 µM
not listed: [3] | [8]
inactive: all other assays above

O=[N+]([O-])c1cc(C(F)(F)F)c(Cl)c([N+](=O)[O-])c1Nc1ncc(C(F)(F)F)cc1Cl
active: [1] 1.17 µM and 6.88 µM | [2] 810 nM and 9.49 µM | [4] 1.32 µM and 8.98 µM | [10] 1.59 µM and 10.6 µM | [5] 954 nM and 7.64 µM | [6] 859 nM and 9.54 µM | [7] 1.15 µM and 9.82 µM | [9] 741 nM and 5.95 µM

CC(=NC#N)N(C)Cc1ccc(Cl)nc1
not listed: [3] | [10]
inactive: all other assays above

CNc1cnn(-c2cccc(C(F)(F)F)c2)c(=O)c1Cl
not listed: [3] | [8] | [10]
inactive: all other assays above

CCOP(=S)(Oc1cnc(C(C)(C)C)nc1)OC(C)C (stereo unspecified)
active: [1] 20 µM | [2] 37 µM | [4] 31.6 µM | [5] 26.8 µM | [9] 31.4 µM
inactive: [6] | [7]

O=C(O)c1cc(Oc2ccc(C(F)(F)F)cc2Cl)ccc1[N+](=O)[O-]
not listed: [3] | [8]
inactive: all other assays above

CCOP(=O)(SC(C)CC)N1CCSC1=O (stereo unspecified)
active: [8] 0.704 µM
not listed: [3] | [10]
inactive: all other assays above

CCCOc1nn(C(=O)NS(=O)(=O)c2ccccc2C(=O)OC)c(=O)n1C
not listed: [3] | [8] | [10]
inactive: all other assays above

COP(=O)(OC)OC(Br)C(Cl)(Cl)Br (stereo unspecified)
active: [1] 16.4 µM | [2] 20 µM | [4] 17.5 µM | [10] 32.7 µM | [5] 13.4 µM | [6] 30.1 µM | [7] 31.1 µM | [8] 30 µM | [9] 26.1 µM

CCOP(=O)(NC(C)C)Oc1ccc(SC)c(C)c1 (stereo unspecified)
not listed: [3] | [8] | [10]
inactive: all other assays above

Nc1nc(N)nc(NC2CC2)n1
not listed: [3] | [8]
inactive: all other assays above

C#CCC1=C(C)C(OC(=O)C2C(C=C(C)C)C2(C)C)CC1=O (stereo unspecified)
active: [1] 29.2 µM | [2] 33.3 µM | [4] 37 µM | [5] 34.8 µM | [6] 32 µM | [9] 22.3 µM
inactive: [7] | [8]

CC(C)N(C(=O)SCC(Cl)=C(Cl)Cl)C(C)C
active: [1] 32 µM | [2] 33.8 µM | [4] 33.8 µM | [5] 34.8 µM | [6] 34.4 µM | [7] 29.8 µM | [9] 32.5 µM

CC(C1CC1)C(O)(Cn1cncn1)c1ccc(Cl)cc1 (stereo unspecified)
not listed: [3] | [8] | [10]
inactive: all other assays above

CCCCSP(=O)(SCCCC)SCCCC
active: [1] 14.6 µM
not listed: [3] | [8] | [10]
inactive: all other assays above

CNC(=O)ON=C(C)SC
not listed: [3] | [8] | [10]
inactive: all other assays above

CC(C)[C@H](C(=O)O[C@H](C#N)c1cccc(Oc2ccccc2)c1)c1ccc(Cl)cc1
active: [10] 3.97 µM
not listed: [3] | [8]
inactive: all other assays above

COc1ccc(C(=CC(=O)N2CCOCC2)c2ccc(Cl)cc2)cc1OC
active: [6] 7.96 µM
not listed: [3] | [8] | [10]
inactive: all other assays above

CCNc1nc(Cl)nc(NC(C)(C)C#N)n1
active: [6] 10.6 µM
not listed: [3] | [10]
inactive: all other assays above

N#CSCSC#N
active: [1] 1.93 µM | [2] 0.66 µM | [4] 1.78 µM | [5] 1.71 µM | [6] 2.32 µM | [7] 5.57 µM | [9] 4.78 µM

CC1(C(=O)Nc2ccc(O)c(Cl)c2Cl)CCCCC1
not listed: [3] | [8]
inactive: all other assays above

CCOP(=S)(OCC)SCCSCC
active: [5] 36.9 µM | [8] 37 µM
not listed: [3]
inactive: all other assays above

CCOP(=S)(OCC)Oc1ccc([N+](=O)[O-])cc1
active: [1] 9.79 µM | [5] 20 µM | [6] 20 µM
not listed: [3] | [8]
inactive: all other assays above

COc1cccc(C(=O)NN(C(=O)c2cc(C)cc(C)c2)C(C)(C)C)c1C
not listed: [3] | [8]
inactive: all other assays above

CSc1nc(NC(C)C)nc(NC(C)C)n1
not listed: [3] | [8]
inactive: all other assays above
